HT1080 IDH1KD tx – qHTS for induction of synthetic lethality in tumor cells producing 2HG: qHTS for the HT-1080-IDH1KD cell line; Potency, µM (doses to about 46.1 µM), for inactives: top-dose activity, negative = toxicity, usual class: cytotoxic; HT-1080 IDH1 knockdown viability, ATP luminescence, 48 h; AID 686971, 2013; 360,000 compounds, 2% hits;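 also: potency is read from the fitted curve at half-maximal effect; 0% = DMSO wells and -100% = cell-free medium wells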
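In this qHTS, HT-1080 cells depleted of IDH1 are exposed for 48 h at 37 °C to compound titrations. Toxicity is scored from CellTiter-Glo luminescence, with DMSO as full viability and medium alone as none.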
ELG1 DNA repair – qHTS screen for small molecules that inhibit ELG1-dependent DNA repair in human embryonic kidney (HEK293T) cells expressing luciferase-tagged ELG1. HEK293T ELG1-luciferase reporter, luminescence, 16 h; DNA damage induced by 5-fluorouridine. Potency, µM (series often up to 46.1 µM), inactives show at the top dose activity change, negative = inhibition, usual class: inhibitors. 330,000 compounds, 2.3% hits. AID 504467, 2011; also: potency is read from the fitted curve at half-maximal effect; nearly all actives have a fitted effect of over 55% in size
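DMSO vehicle served as the neutral condition. Each well held 2,000 cells given 5-fluorouridine plus compound; after 16 hr at 37 °C/5% CO2, ONE-Glo was added and luciferase measured 30 min later.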
TDP1 cell CPT – qHTS for Inhibitors of human tyrosyl-DNA phosphodiesterase 1 (TDP1): qHTS in cells in presence of CPT; chicken DT40 Tdp1-/-;hTDP1 cells + 20 nM CPT, ATP luminescence, 48 h; 420,000 compounds, 12% hits; AID 686979, 2013; Potency, µM (doses to about 46.2 µM), inactives show at the highest dose activity change, negative = growth inhibition, most hits filed as inhibitors; also: potency is read from the fitted curve at half-maximal effect; nearly all actives have a fitted effect of over 55% in size
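Cell growth measured by CellTiter-Glo luminescence after a minimum 48 h, 37 C compound exposure with 20 nM CPT in Tdp1-knockout DT40 cells stably expressing hTDP1, seeded 400/well; qHTS titration format.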
IL1B secr inh – qHTS for Inhibitors of Inflammasome Signaling: IL-1-beta AlphaLISA Primary Screen; THP-1 LPS/ATP IL-1B secretion, AlphaLISA, 16 h; hits give low values; activity change, % at 57.5 µM; 360,000 compounds, 4.7% hits; in the data active = activity change below about -50%; inconclusive = mostly about -30% to -49%
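THP-1 cells pretreated 1 hr with compounds (up to 57.5 uM final), then stimulated with LPS (250 ng/mL final) plus ATP (1.25 mM final); secreted IL-1B measured by AlphaLISA after 16 hr, decreased signal indicating inhibition.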
DT40 TDP1 no CPT – qHTS for Inhibitors of human tyrosyl-DNA phosphodiesterase 1 (TDP1): qHTS in cells in absence of CPT; 420,000 compounds, 15% hits; DT40 Tdp1-/- hTDP1 cells, no CPT, ATP luminescence, 48 h; Potency, µM (titrated, usually from 46.2 µM), for inactives: at the highest dose activity change, negative = growth inhibition, hits mostly inhibitors; also: potency is read from the fitted curve at half-maximal effect; nearly all actives have a fitted effect of over 55% in size
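Seeded 400 DT40-hTDP1 cells/well (vehicle DMSO, no 20 nM CPT); pinned compounds; ≥48 hr at 37 °C; CellTiter-Glo luminescence as viability measure.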
HT1080NT lethal – qHTS for induction of synthetic lethality in tumor cells producing 2HG: qHTS for the HT-1080-NT fibrosarcoma cell line; HT-1080-NT fibrosarcoma viability, CellTiter-Glo ATP luminescence, 48 h; Potency, µM (titrated, usually from 46.1 µM), for inactives: at the highest dose activity, negative = less viability, most hits filed as cytotoxic; 360,000 compounds, 1.6% hits;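 also: NT is the 2HG producing partner of a matched IDH1 knockdown line; potency is read from the fitted curve at half-maximal effect; 0% = DMSO-treated cells and -100% = media-only wells without cells; nearly all actives have a fitted effect of over 55% in size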
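Viability by CellTiter-Glo luminescence after 48 h compound exposure at 37C of HT-1080-NT cells (750/well, RPMI, 5% FBS). % activity scaled between DMSO wells and medium-only wells, then curve-fitted and categorized by curve class.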
* hit, by the source's call; ? = inconclusive; · = not tested or not shown; [ ] = another dose, or the depositor's remark. In the library only some 19% were active in any assay of this set; here they are far more common. Unless noted, calls follow the shape of the dose curve; as a rule, active = well fitted curve in the direction sought with a large enough effect; inconclusive = small, poorly fitted or top-dose-only effect, or another doubt; inactive = no such curve, though single readings can be large; an effect the other way counts as inactive or inconclusive. Unless noted, % is scaled to controls: 0 for no effect and ±100 for the full control effect.

SMILES	HT1080 IDH1KD tx	ELG1 DNA repair	TDP1 cell CPT	IL1B secr inh	DT40 TDP1 no CPT	HT1080NT lethal
CCCNC(=O)c1cc(S(=O)(=O)N2CCC3(CC2)OCCO3)ccc1F	-1%	·	-11%	17	-18%	2%
C#Cc1cccc(NC(=O)c2ccc(Cl)cc2Cl)c1	-1%	?	-12%	-8	29µM*	-1%
CC(=O)c1ccc(Oc2ncnc3sccc23)cc1	14%	?	6%	8	-22%	8%
Cc1ccc(Cn2ccnc2SCC(=O)Nc2ccccc2C(F)(F)F)cc1	·	·	-11%	·	5%	·
CC(=O)C1=C(c2ccccc2)OC(N)=C(C#N)C1c1ccccc1C (stereo not drawn)	6%	9%	-5%	-6	-15%	10%
O=C(NCc1ccco1)c1cnn2c(C(F)(F)F)cc(-c3cccs3)nc12	-12%	?	15µM*	-16	21µM*	-16%
CCCn1c(=O)c2sccc2n2c(CCCC(=O)NC3CCC(C)CC3)nnc12 (stereo not drawn)	·	·	-16%	·	-22%	·
CCOC(=O)C1CCN(CC(=O)N(CC(C)C)c2c(N)n(CC(C)C)c(=O)[nH]c2=O)CC1	-4%	-25%	?	0	16%	-8%
CCc1ccc(-n2cnc3cc(C(=O)NCC(OC)OC)ccc32)cc1	7%	-2%	-20%	?	14%	7%
COc1cc2c(cc1OC)C(SC)=NC1(CCCC1)C2	-7%	19%	16µM*	?	15µM*	-24%
COc1cc(C(=O)c2cc3c(cc2C)OCO3)cc(OC)c1OC	?	·	0.023µM*	79	0.023µM*	?
COc1ccc(C2CC(c3ccc4ccccc4c3OC(C)=O)=NN2C(=O)/C=C/c2ccccc2)cc1 (stereo not drawn)	-8%	2%	?	-1	?	-4%
COc1cc2c(NC3CCN(C)CC3)nc(N3CCCCC3)nc2cc1OCCOCCN(C)C	·	·	11µM*	·	?	·
CC1(C(=O)O)CCC(C(=O)Nc2ccc(F)cc2)C1(C)C (stereo not drawn)	12%	6%	0%	1	3%	22%
CC(CCc1ccccc1)NC(=O)c1ccc2nc(N3CCOCC3)sc2c1 (stereo not drawn)	-7%	?	?	12	?	-3%
Cc1ccc(CN2CC(C(=O)Nc3ccc(F)c([N+](=O)[O-])c3)CC2=O)cc1 (stereo not drawn)	2%	4%	?	?	?	2%
CCOC(=O)c1ccc(NC(=O)c2cccc(S(=O)(=O)N3CCOCC3)c2)cc1	-29%	23µM*	?	-25	12µM*	-29%
N#CCSc1nc2c(sc(=S)n2Cc2ccco2)c(=O)n1-c1ccc(F)cc1	?	-12%	?	-53*	?	?
O=S(=O)(Nc1ccc(-c2csc(-c3ccccc3)n2)cc1)c1ccccc1	?	10%	-41%	-102*	18µM*	?
COc1ccc(C2=NO[C@H]3C[C@](C(=O)NC(C)C)(S(=O)(=O)c4ccccc4)C[C@@H]23)cc1	2%	-7%	5%	14	-17%	1%
COc1cccc(OC)c1OCCCCCc1c(C)n[nH]c1C	-9%	-13%	?	-4	?	-6%
CCn1cc(S(=O)(=O)N2CCCC2)cn1	1%	?	-3%	9	4%	12%
COc1ccncc1-c1ccc(C2=CC(=O)CC(C)(C)C2=O)cc1	-7%	·	?	13	?	0%
O=C(Nc1cccc(C(=O)OCc2cc(=O)n3nc(C4CC4)sc3n2)c1)c1cccc(F)c1	·	·	-20%	·	4%	·
CCOC(=O)N(C)c1c(CC)nc2c(OCc3ccc(Cl)cc3Cl)cccn12	?	·	?	0	23µM*	?
SMILES	HT1080 IDH1KD tx	ELG1 DNA repair	TDP1 cell CPT	IL1B secr inh	DT40 TDP1 no CPT	HT1080NT lethal
COc1cc(/C=C2\SC(=S)N(CCC(=O)N3CCCCC3)C2=O)cc(OC)c1OC	?	-21%	16µM*	-101*	?	-15%
COc1cccc(-c2nc(CSCC(=O)NCCc3ccc(Cl)cc3)c(C)o2)c1	·	·	9.2µM*	·	?	·
Cc1ccc(OCCNC(=O)[C@H]2O[C@@H](n3cnc4c(N)ncnc43)[C@H](O)[C@@H]2O)cc1C	0%	·	-23%	-6	-28%	-5%
COc1ccc(N2C(=O)CSC23CCC(C(C)(C)C)CC3)cc1 (stereo not drawn)	4%	-4%	?	-2	18µM*	-2%
O=C(c1ccc(S(=O)(=O)N2CCOCC2)cc1)N1CCc2ccccc21	4%	14%	-14%	0	?	8%
CC1CCN(c2ccc(/C=C(\C#N)c3nn(-c4ccccc4)c(N)c3C#N)cc2[N+](=O)[O-])CC1	?	?	18µM*	0	8.2µM*	?
Cc1ccc(NC(=O)Cn2c(=O)n(CCCCC(=O)NCc3ccc4c(c3)OCO4)c(=O)c3ccccc32)cc1	·	·	-25%	·	-2%	·
Cc1cc(C)n(-c2nc(N(C)C)nc(N(C)C)n2)n1	6.3µM*	-5%	?	4	15µM*	7.1µM*
CN1C[C@@H]2[C@@H]3C(=O)N(Cc4ccccc4)C(=O)[C@@H]3[C@](C)(C1=O)N2C(=O)c1ccc(Cl)cc1	0%	?	3%	-10	-1%	-1%
CC1(C)CC(=O)C=C(c2cccc(O)c2)C1	6%	8%	-26%	0	?	21%
CCOc1ccccc1C(=O)NCC(=O)N1CCN(Cc2ccc3c(c2)OCO3)CC1	?	?	29µM*	-80*	?	?
C=CC[C@@H](CC(=O)N[C@H](CO)Cc1ccccc1)C(=O)N[C@H](COC(=O)[C@@H](CC=C)CC(=O)OC(C)(C)C)Cc1ccccc1	-22%	-6%	?	-52*	?	-18%
COc1ccccc1C(=O)N1CCN(c2cccc(Cl)c2)CC1	2.6µM*	2%	1.8µM*	47	1.6µM*	2.6µM*
